Data as given in PubChem BioAssay AID743295 (Broad Institute, 2014).
Entries with a potency or affinity are not part of this list. Calls of active or inactive are those of the source.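 How the source made its calls: active means compounds lowering caspase 7 signal with dose, half-maximal concentration at most twice the top valid dose; inconclusive means flat fit with 30 to 70% inhibition, or poor fit; inactive means the rest.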

molecular target: Caspase-7 (Homo sapiens) (UniProt P55210); assay: human caspase-7 inhibitors, dose response, selectivity assay for caspase-6 inhibitor project, biochemical, DEVD-R110 fluorescence, cherry-pick (AID 743295); conditions: purified caspase-7, DEVD-R110 cleavage fluorescence; series mostly up to 35 µM
Sequence (P55210 whole entry, looked up): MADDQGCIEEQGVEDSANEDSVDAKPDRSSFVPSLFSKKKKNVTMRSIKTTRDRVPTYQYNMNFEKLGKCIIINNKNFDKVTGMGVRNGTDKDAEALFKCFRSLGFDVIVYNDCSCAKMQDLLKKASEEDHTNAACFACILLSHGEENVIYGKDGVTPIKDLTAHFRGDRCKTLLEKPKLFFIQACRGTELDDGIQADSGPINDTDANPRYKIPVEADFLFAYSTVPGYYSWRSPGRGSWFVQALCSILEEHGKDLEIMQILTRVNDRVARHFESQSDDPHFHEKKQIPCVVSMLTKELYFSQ

| SMILES | outcome |
| --- | --- |
| Cc1c(CCC(=O)O)c(=O)oc2c(C)c(OCc3ccccc3Cl)ccc12 | inactive |
| COCCN(C(=O)COC(=O)c1cc2c(s1)CCC2)c1c(N)n(Cc2ccccc2)c(=O)[nH]c1=O | inactive |
| CNS(=O)(=O)c1cccc(C(=O)OCC(=O)N2c3ccccc3NC(=O)C2(C)C)c1 | inactive |
| O=C(COC(=O)c1ccc([N+](=O)[O-])s1)Nc1ccc(F)cc1 | inactive |
| O=C(Nc1ccc2nc3n(c(=O)c2c1)CCCCC3)c1c(F)ccc([N+](=O)[O-])c1F | inactive |
| O=P(c1ccccc1)(c1ccccc1)c1cc(S(=O)(=O)O)ccc1O | inactive |
| CO[C@H]1CN(C)C(=O)c2cc(NC(C)=O)ccc2OC[C@@H](C)N(C(=O)CC2CC2)C[C@H]1C | inactive |
| Nc1ccc(Nc2ccccc2)c(S(=O)(=O)O)c1 | inactive |
| COc1cc(NC(=O)COC(=O)c2ccc([N+](=O)[O-])s2)cc(OC)c1OC | inactive |
| CCCc1nc2c(=O)n(C)c(=O)nc-2n(C)n1 | inactive |
| COc1cc(-c2ccc(Nc3ccccc3C(=O)O)c(OC)c2)ccc1Nc1ccccc1C(=O)O | inactive |
| Oc1cc(NCCc2cccnc2)cc2cccnc12 | inactive |
| C/C(CC(=O)N1CCCC1)=N\NC(=O)c1cc2ccccc2cc1O | inactive |
| Cn1cnnc1SCC(=O)Nc1ncc([N+](=O)[O-])s1 | inactive |
| CCOC(=O)[C@H](Cc1c[nH]c2ccccc12)NC(=O)CN=[N+]=[N-] | inactive |
| O=C(O)Cc1ccc(-n2cccc2)cc1 | inactive |
| Cc1cc(C=O)c(C)n1-c1cc(C(=O)O)cc(C(=O)O)c1 | inactive |
| Nc1cc(S(=O)(=O)O)cc([N+](=O)[O-])c1O | inactive |
| Cc1ccc(S(=O)(=O)Nc2csc(C)c2C(=O)O)cc1 | inactive |
